The source of these data is PubChem BioAssay (Tox21).

Unmarked numbers belong to inactive results. Records with an inconclusive call do not appear. The source made the active and inactive calls. Unless noted, calls come from the whole dose curve.

Test [1] is described as follows: Nuclear factor erythroid 2-related factor 2/antioxidant responsive element (Nrf2/ARE) small molecule agonists: qHTS cell viability counter screen in human keratinocytes (AID 1919968; active = well fitted curve in the direction sought with a large enough effect in the repeat runs; an effect the other way counts as inactive or inconclusive; note: nearly all actives have a fitted effect of over 55% in size; note: potency is the fitted concentration of half-maximal effect). The procedure, abridged:
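Measured as CellTiter-Fluor fluorescence, this readout tracks cytotoxicity in the same wells as the ARE-luciferase screen. HaCaT reporter cells (1,500/well) received compounds after a 5 h pre-incubation and were exposed for 23 h.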
Background: Quantitative high-throughput screening tests each substance at several concentrations.

The nature of test [2]: Nuclear factor erythroid 2-related factor 2/antioxidant responsive element (Nrf2/ARE) small molecule agonists: luciferase reporter gene qHTS assay in human keratinocytes (AID 1919969). Note: nearly all actives have a fitted effect of over 35% in size. Note: potency is the fitted concentration of half-maximal effect. A general note: In a reporter assay the amount or activity of a reporter protein is the signal.
The target in test [3] is Gonadotropin-releasing hormone receptor (Homo sapiens) (UniProt P30968). Put plainly: Human gonadotropin-releasing hormone receptor (GnRHR) small molecule agonists, calcium flux assay in GnRHR-HEK293 cells (AID 1920063). Note: nearly all actives have a fitted effect of over 35% in size. A digest of the protocol: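 Fluorescence kinetics (480 nm excitation, 540 nm emission; 3 min, 1 s steps) report calcium mobilisation in human GnRHR-HEK293 cells in agonist mode. Dye incubation: 1 h, 37 C.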
(A change in cytosolic calcium serves as a functional read-out for many receptors and channels.)

Test [4] deals with KiSS-1 receptor (Homo sapiens) (UniProt Q969F8). Put plainly: Human kisspeptin (KISS1R) small molecule agonists, calcium flux assay in KISS1R-HEK293 cells (AID 1920064; active = well fitted curve in the direction sought with a large enough effect in the repeat runs; an effect the other way counts as inactive or inconclusive). A digest of the protocol:
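Measures KISS1R agonism through calcium-sensitive dye fluorescence in stably transfected HEK293 cells, read for 3 min after pin-tool compound delivery; 15-point titrations in triplicate.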

Test [5] is described as follows: G protein-coupled receptor (GPCR) small molecule agonists, calcium flux assay: HEK293 wild type cell line counter screen (AID 1920065). A digest of the protocol: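 Readout: fluorescence at 480 nm excitation/540 nm emission, sampled at 1 s intervals for 3 min. Cells had been cultured 18 h, then dye-loaded 1 h at 37 C before compound or ATP addition.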
A short description of test [6]: p53 small molecule agonists, cell-based qHTS assay with human liver microsomes (AID 1963577).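 Note: p53 response element beta-lactamase reporter cells with liver microsomes plus NADPH.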 A digest of the protocol: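 Metabolically competent format: test substances, human liver microsomes and NADPH (both 0.5 mg/mL final) incubated with p53RE-bla cells 16 h at 37 C. Beta-lactamase reporter signal then quantified by fluorescence.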
Test [7] is described as follows: p53 small molecule agonists, cell-based qHTS assay with rat liver microsomes (AID 1963578). The procedure, abridged: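 Each plate received p53RE-bla cells, then compound, then rat liver microsomes and NADPH (both 0.5 mg/mL final). Plates were held 16 h at 37 C, and beta-lactamase activity was detected with LiveBLAzer over 2 h.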
Test [8] can be described thus: p53 small molecule agonists, cell-based qHTS assay with rat liver microsomes: qHTS cell viability counter screen (AID 1963580). Note: nearly all actives have a fitted effect of over 45% in size. The procedure, abridged:
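Intracellular ATP, by CellTiter-Glo luminescence, defines viability. HCT-116 p53RE-bla cells, 4,000 per well, were compound-treated in the presence of rat liver microsomes and NADPH for 16 h at 37 C.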

Test [9] deals with 5-hydroxytryptamine receptor 2A (Homo sapiens) (UniProt P28223). Put plainly: 5-hydroxytryptamine receptor 2A (HTR2A) small molecule antagonists, cell-based qHTS assay (AID 1963586). Note: nearly all actives have a fitted effect of over 45% in size. Note: potency is the fitted concentration of half-maximal effect. The procedure, abridged: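 Antagonist-mode intracellular calcium assay: DOI (4 nM) added after 5 min compound pre-incubation at room temperature to dye-loaded HTR2A-CHO cells. Fluorescence followed for 3 min, sampled every second.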

For test [10], the target named is Muscarinic acetylcholine receptor M1 (Homo sapiens) (UniProt P11229). Description: Cholinergic receptor muscarinic 1 (CHRM1) small molecule antagonists, cell-based qHTS assay (AID 1963588). Note: nearly all actives have a fitted effect of over 40% in size. A digest of the protocol:
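CHRM1-CHO calcium-flux assay, antagonist mode. Cells were seeded 18 h, dye-loaded 1 h at 37 C and given compound for 5 min at RT, then acetylcholine was added at 50nM. FDSS fluorescence was read 3 min; 15 concentrations, three runs.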

Test [11] shares this target. Description: Cholinergic receptor muscarinic 1 (CHRM1) small molecule agonists, cell-based qHTS assay (AID 1963589). Note: nearly all actives have a fitted effect of over 35% in size. The procedure, abridged: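 Each compound was tested at 15 concentrations across three independent runs on dye-loaded CHO cells stably expressing human CHRM1, reading intracellular calcium fluorescence kinetically at 1 sec intervals.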
Test [12] can be described thus: cAMP Responsive Elements (CRE) small molecule agonists, cell-based qHTS assay (AID 1963590). A digest of the protocol: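 Cell line: CRE-bla HEK 293T; medium DMEM/10% dialyzed FBS/0.1 mM NEAA/1 mM pyruvate/25 mM HEPES; 3 h compound exposure; beta-lactamase FRET readout after 2 h substrate loading at RT.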
Test [13] in a line: cAMP Responsive Elements (CRE) small molecule antagonists, cell-based qHTS assay (AID 1963591; active = well fitted inhibition curve with a large enough effect in the signal ratio in the repeat runs, not every such curve was filed as active; the % refers to the signal ratio; note: potency is the fitted concentration of half-maximal effect). A digest of the protocol:
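Inhibition of NKH477-driven (0.25 uM final) CRE-beta-lactamase signal in HEK293T cells, 3 h compound exposure at 37 °C, detected by FRET substrate fluorescence.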

In test [14] the target is D(2) dopamine receptor (Homo sapiens) (UniProt P14416). Description: Dopamine D2 receptor (DRD2) small molecule agonists, cell-based qHTS assay (AID 1963594). Note: nearly all actives have a fitted effect of over 35% in size. Note: potency is the fitted concentration of half-maximal effect. The procedure, abridged: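 cAMP accumulation in DRD2-HEK293 cells measured by HTRF after 1 h detection; compounds added 10 min before NKH477 (200nM […]) forskolin-analogue stimulation, 30 min at room temperature, with Ro20-1724 present at 0.1 mM final.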

Test [15] is described as follows: p53 small molecule agonists, cell-based qHTS assay (AID 1963582; active = well fitted activation curve with a large enough effect in the signal ratio in the repeat runs, not every such curve was filed as active; the % refers to the signal ratio). A digest of the protocol: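 Compounds are pin-transferred in DMSO onto p53RE-bla cells and incubated 16 h at 37 C. The B/G FRET beta-lactamase substrate is then applied for 2 h at RT and fluorescence recorded.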
Test [16] concerns the target 5-hydroxytryptamine receptor 2A (Homo sapiens) (UniProt P28223). Put plainly: 5-hydroxytryptamine receptor 2A (HTR2A) small molecule agonists, cell-based qHTS assay (AID 1963587). Note: nearly all actives have a fitted effect of over 30% in size. Note: potency is the fitted concentration of half-maximal effect. A digest of the protocol: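 Kinetic calcium-flux fluorescence (2 min, 1 sec intervals) after compound addition in agonist mode. HTR2A-CHO cells were cultured 18 h, then dye-loaded 1 h at 37 C.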

Test [17] deals with Beta-2 adrenergic receptor (Homo sapiens) (UniProt P07550). Put plainly: Adrenergic beta2 receptor (ADRB2) small molecule antagonists, cell-based qHTS assay (AID 1963592). Note: series mostly up to about 92 µM; nearly all actives have a fitted effect of over 50% in size. The procedure, abridged:
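Cells (CHO, stable ADRB2 overexpression) incubated 18-20hr at 37C; compounds added from DMSO; agonist mix (1nM isoproterenol, 100uM IBMX, 25uM Ro-20-1724) added; 0.5hr RT; d2-cAMP and anti-cAMP-cryptate added; 1hr RT; 665/615 nm read.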

Test [18] addresses D(2) dopamine receptor (Homo sapiens) (UniProt P14416). Put plainly: Dopamine D2 receptor (DRD2) small molecule antagonists, cell-based qHTS assay (AID 1963595; active = well fitted inhibition curve with a large enough effect in the signal ratio in the repeat runs, with a control signal flat; the % refers to the signal ratio). A digest of the protocol: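 Antagonist mode in DRD2-HEK293 cells: after compound addition with 0.1 mM Ro20-1724, cells received quinpirole (12 nM) and NKH477 (200 nM) for 30 min at room temperature; HTRF cAMP read after 1 h detection.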

Test [19] is described as follows: p53 small molecule agonists, cell-based qHTS assay: qHTS cell viability counter screen (AID 1963581). Note: nearly all actives have a fitted effect of over 45% in size. Note: potency is the fitted concentration of half-maximal effect. The procedure, abridged: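 In the same plates used for the p53 bla reporter, HCT-116 cells given compounds for 16 h at 37 C received CellTiter-Glo; luminescence was recorded 30 min later at room temperature.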

Chain of D(2) dopamine receptor (Homo sapiens) (P14416 whole entry, looked up): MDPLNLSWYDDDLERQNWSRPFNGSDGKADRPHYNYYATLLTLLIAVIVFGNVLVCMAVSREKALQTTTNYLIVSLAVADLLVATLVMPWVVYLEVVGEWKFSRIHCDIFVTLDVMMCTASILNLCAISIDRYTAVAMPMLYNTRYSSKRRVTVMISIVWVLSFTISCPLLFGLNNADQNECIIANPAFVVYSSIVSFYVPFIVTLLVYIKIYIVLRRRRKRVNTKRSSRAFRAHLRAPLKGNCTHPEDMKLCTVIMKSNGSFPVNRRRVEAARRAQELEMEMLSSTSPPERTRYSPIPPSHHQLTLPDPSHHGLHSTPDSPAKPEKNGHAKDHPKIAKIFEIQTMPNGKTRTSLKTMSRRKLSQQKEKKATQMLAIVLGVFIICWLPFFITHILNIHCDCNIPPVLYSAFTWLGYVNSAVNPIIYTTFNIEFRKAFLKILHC
Chain of KiSS-1 receptor (Homo sapiens) (Q969F8 whole entry, looked up): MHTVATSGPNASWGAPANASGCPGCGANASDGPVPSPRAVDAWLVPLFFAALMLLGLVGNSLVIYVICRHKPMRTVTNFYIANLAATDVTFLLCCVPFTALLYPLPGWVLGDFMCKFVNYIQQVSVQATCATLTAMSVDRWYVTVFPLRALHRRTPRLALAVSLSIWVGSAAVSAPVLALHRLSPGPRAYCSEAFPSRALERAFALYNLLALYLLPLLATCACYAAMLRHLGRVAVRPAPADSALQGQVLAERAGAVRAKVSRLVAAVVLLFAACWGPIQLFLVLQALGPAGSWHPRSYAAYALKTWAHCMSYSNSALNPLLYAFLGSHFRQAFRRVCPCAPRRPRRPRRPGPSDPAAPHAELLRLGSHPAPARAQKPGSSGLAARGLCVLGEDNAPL
Chain of Beta-2 adrenergic receptor (Homo sapiens) (P07550 whole entry, looked up): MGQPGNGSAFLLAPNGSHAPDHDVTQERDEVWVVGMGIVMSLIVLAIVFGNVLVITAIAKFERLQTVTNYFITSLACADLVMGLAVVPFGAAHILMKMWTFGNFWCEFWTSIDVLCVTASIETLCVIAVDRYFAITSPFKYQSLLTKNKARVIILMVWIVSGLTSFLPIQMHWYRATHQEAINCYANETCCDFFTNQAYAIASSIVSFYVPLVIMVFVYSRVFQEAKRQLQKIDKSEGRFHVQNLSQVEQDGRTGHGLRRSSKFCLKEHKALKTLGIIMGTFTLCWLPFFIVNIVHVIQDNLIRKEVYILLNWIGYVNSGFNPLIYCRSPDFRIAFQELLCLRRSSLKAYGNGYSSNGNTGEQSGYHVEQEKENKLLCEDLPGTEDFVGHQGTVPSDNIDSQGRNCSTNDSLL
Chain of Muscarinic acetylcholine receptor M1 (Homo sapiens) (P11229 whole entry, looked up): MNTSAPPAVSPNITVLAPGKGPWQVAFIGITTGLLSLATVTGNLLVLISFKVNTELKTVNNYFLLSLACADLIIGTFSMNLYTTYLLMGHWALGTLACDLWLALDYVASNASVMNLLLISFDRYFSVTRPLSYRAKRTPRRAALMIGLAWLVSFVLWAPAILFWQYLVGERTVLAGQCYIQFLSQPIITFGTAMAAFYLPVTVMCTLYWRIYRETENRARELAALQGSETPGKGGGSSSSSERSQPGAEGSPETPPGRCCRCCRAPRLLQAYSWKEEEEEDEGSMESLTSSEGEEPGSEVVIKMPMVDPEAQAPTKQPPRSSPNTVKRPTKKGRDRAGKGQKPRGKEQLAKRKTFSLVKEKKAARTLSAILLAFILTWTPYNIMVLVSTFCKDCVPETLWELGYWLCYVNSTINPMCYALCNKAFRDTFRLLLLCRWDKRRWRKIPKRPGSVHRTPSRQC
Chain of Gonadotropin-releasing hormone receptor (Homo sapiens) (P30968 whole entry, looked up): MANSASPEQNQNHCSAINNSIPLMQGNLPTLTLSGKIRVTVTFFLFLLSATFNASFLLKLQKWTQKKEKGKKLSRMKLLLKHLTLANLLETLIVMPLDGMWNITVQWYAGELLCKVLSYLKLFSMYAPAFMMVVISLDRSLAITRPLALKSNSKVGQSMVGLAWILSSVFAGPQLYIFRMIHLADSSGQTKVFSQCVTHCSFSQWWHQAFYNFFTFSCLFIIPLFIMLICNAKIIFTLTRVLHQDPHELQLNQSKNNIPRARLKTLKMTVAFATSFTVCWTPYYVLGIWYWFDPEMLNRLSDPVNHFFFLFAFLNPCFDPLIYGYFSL
Chain of 5-hydroxytryptamine receptor 2A (Homo sapiens) (P28223 whole entry, looked up): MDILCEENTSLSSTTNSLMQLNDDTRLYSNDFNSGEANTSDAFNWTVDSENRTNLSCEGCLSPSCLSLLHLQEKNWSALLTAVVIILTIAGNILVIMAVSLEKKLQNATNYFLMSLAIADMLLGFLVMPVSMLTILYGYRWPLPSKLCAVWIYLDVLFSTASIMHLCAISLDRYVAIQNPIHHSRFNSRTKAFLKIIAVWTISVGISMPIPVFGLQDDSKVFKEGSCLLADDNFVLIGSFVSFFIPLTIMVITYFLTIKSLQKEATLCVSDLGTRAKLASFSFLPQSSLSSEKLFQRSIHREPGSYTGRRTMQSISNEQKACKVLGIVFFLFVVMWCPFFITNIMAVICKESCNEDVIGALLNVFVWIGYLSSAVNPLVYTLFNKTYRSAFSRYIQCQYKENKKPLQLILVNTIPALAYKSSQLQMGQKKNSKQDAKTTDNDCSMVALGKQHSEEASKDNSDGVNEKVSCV

Take `CCCCCCCCCOC(=O)c1ccc(O)cc1`: the figures for the Potency in test [1] and in [13] were 26.9 µM (active) and 21.4 µM (active), respectively. Further, the Potency entry in test [2], in test [3], in test [6], in test [7], in test [8] and in test [9] was “inactive” throughout. The Potency result in test [10], in [11], in test [12] and in test [14] was “inactive” throughout. Besides, the outcome in test [4] and in [5] was inactive.

Turning to `C=CCN1CCc2nc(N)sc2CC1`, the Potency result in test [1], in test [2], in test [3], in test [6], in test [7] and in test [8] was “inactive” in each case. Besides, the Potency result in [15], in [10], in test [11], in [12], in [13] and in test [17] was “inactive” throughout. Moreover, the Potency entry in test [18] is “inactive”. For the same compound, the outcome in test [4] and in test [5] was inactive. The Potency was 4.1 µM (active) in [9], 6.01 µM (active) in test [16] and 0.119 µM (active) in [14].

Consider `CC(C)=CCC1C(=O)N(c2ccccc2)N(c2ccccc2)C1=O`, for which the Potency entry in test [1], in [3], in [6], in [7], in test [8] and in test [19] was “inactive” throughout. The Potency entry in test [9], in test [16], in [10], in [11] and in [14] was “inactive” in each case. Further, the Potency in test [2] is 29.8 µM (active). Further, the outcome in [4] and in [5] was inactive.

`CC(C)OC(=O)c1ccccc1`: the Potency entry in test [1], in [2], in test [3], in test [6], in test [7] and in [8] was “inactive” in each case. Also, the Potency entry in test [19], in test [9], in test [16], in test [10], in test [12] and in test [13] was “inactive” each time. Besides, the Potency result in test [17], in test [14] and in test [18] was “inactive” each time. Also, the result in [4] and in test [5] was inactive.

In the case of `Cc1c(C2(c3cc(Br)c(O)c(Br)c3C)OS(=O)(=O)c3ccccc32)cc(Br)c(O)c1Br`, the Potency in [1] was 21 µM (active); in [19] it was 22.3 µM (active). In addition, the Potency result in [2], in [3], in [6], in test [7], in [8] and in test [9] was “inactive” throughout. Moreover, the Potency entry in [12] and in test [13] was “inactive” in each case. Moreover, the outcome in test [4] and in test [5] was inactive.

Regarding `Oc1ccccc1Cc1ccccc1O`, the Potency result in [1], in test [2], in [3], in test [6], in [7] and in test [8] was “inactive” throughout. Further, the Potency entry in test [19], in test [9], in test [16], in [10], in test [11] and in test [12] was “inactive” in each case. The Potency entry in [13], in [17], in test [14] and in [18] was “inactive” in each case. The outcome in test [4] and in test [5] was inactive.

`CCN1CCN(c2cc3c(cc2F)c(=O)c(C(=O)O)cn3C2CC2)CC1`: the Potency result in test [1], in [2], in [3], in test [6], in [7] and in test [8] was “inactive” each time. Moreover, the Potency entry in test [19], in test [15], in test [14] and in [18] was “inactive” in each case. The outcome in test [4] and in test [5] was inactive.

For `CC1(C)Cc2cccc(N)c2O1`, the Potency result in test [1], in test [2], in [3], in [6], in test [7] and in [8] was “inactive” throughout. Moreover, the Potency entry in [15], in test [9], in test [16], in [10], in [11] and in test [12] was “inactive” in each case. Moreover, the Potency entry in test [13], in test [17] and in test [14] was “inactive” throughout. The result in test [4] and in test [5] was inactive.
